The results in this text go back to PubChem BioAssay (EPA / NIEHS).

Several values for one entry are separate records, joined by “and”; a condition that tells them apart may be missing. Equal values may be shown once. Inconclusive results are not listed. Some structures have more than one record in an assay (separate samples or runs), and their calls can disagree. Activity calls are given as the source filed them. How the source made its calls: active means hit-call score of the fitted dose curve at least 0.9, where 1 is the maximum; inconclusive means response in the unintended direction; inactive means score below 0.9.

Sequence of human CYP2C9, CYP2C9 (gene 1559) (P11712 whole entry, looked up): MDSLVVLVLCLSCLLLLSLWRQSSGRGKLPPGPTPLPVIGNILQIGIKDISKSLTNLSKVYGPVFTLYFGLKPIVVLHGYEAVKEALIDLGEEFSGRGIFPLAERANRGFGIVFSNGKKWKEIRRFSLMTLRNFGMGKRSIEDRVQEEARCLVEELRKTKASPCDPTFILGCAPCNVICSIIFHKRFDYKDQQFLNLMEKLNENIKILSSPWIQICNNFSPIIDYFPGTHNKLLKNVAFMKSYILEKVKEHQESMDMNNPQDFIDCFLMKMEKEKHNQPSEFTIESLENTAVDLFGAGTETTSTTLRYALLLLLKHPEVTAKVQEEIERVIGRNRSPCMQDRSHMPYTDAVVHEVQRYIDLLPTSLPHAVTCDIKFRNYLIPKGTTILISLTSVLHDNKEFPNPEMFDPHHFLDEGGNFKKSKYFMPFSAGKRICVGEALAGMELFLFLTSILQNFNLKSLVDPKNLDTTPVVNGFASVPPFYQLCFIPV

The assay has as its target human CYP2C9, CYP2C9 (gene 1559) (UniProt P11712). The experiment in a line: NVS_ADME_hCYP2C9: NovaScreen (NVS) CYP450-related Enzyme Activity (ADME) Assay for human CYP2C9 (AID 2283108). The protocol: NVS_ADME_hCYP2C9 is a biochemical, single-readout assay that uses extracted gene-proteins from SF9 in a cell-free assay. Measurements were taken 0.75 hour after chemical dosing in a 96-well plate.NVS_ADME_hCYP2C9 is one of one assay component(s) measured or calculated from the NVS_ADME_hCYP2C9 assay. It is designed to make measurements of enzyme activity, a form of enzyme reporter, as detected with fluorescence intensity signals by Fluorescence technology.Data from the assay component NVS_ADME_hCYP2C9 was analyzed into 1 assay endpoint. This assay endpoint, NVS_ADME_hCYP2C9, was analyzed in the positive analysis fitting direction relative to Acetonitrile as the negative control and baseline of activity. Using a type of enzyme reporter, loss-of-signal activity can be used to understand changes in the enzymatic activity as they relate to the gene CYP2C9. Furthermore, this assay endpoint can be referred to as a primary readout, because this assay has produced multiple assay endpoints where this one serves a enzymatic activity function. To generalize the intended target to other relatable targets, this assay endpoint is annotated to the cyp intended target family, where the subfamily is xenobiotic metabolism.
Binding assays used specific radioligands (tritiated, iodinated) with non-radioactive competitive displacement ligands in agonist or antagonist protocols (as indicated) and various reference compounds and inhibitors to titrate specific binding to receptors and transporters. Most enzyme assays (CYPs, kinases, phosphatases, proteases, HDACs) used recombinant protein and specific substrates (fluorescence mostly, some colorimetric and radioactive) and inhibitors, followed by a biochemical separation of substrate and product. All assays for the biochemical HTS were initially run in duplicate at a single concentration (10 uM for CYP450 assays and 25 uM for all others). […] Each assay was run with positive and negative controls, and concurrent controls on every plate. The follow-up (secondary) screen tested active chemical-pairs in concentration series, as well as a few additional assays not tested in the primary screen, some selected negative inactives, and several cases re-run in the concentration series for confirmatory purposes.
Consider `CC(C)(C)C(O)C(Oc1ccc(Cl)cc1)n1cncn1` (stereo unspecified), for which the AC50 was 5.02 µM (active) and 7.84 µM (active); the outcome was inactive.

`COP(=S)(OC)Oc1ccc(SC)c(C)c1`: the AC50 was 5.54 µM (active).

On to `CC(C)(C)C(O)/C(=C\c1ccc(Cl)cc1Cl)n1cncn1` (stereo unspecified), for which the AC50 is 0.721 µM (active).

Regarding `O=C(O)C(F)(F)C(F)(F)C(F)(F)C(F)(F)C(F)(F)C(F)(F)C(F)(F)F`, the AC50 is 0.237 µM (active) and the molecule was classed as inactive.

For `CC1(C)C(C=C(Cl)Cl)C1C(=O)OC(C#N)c1ccc(F)c(Oc2ccccc2)c1` (stereo unspecified), the half-maximal activity concentration (AC50) is 10 µM (active).

Regarding `Oc1ccc(Cl)cc1Cc1ccccc1`, the AC50 is 6.54 µM (active) [middle of 7 runs].

In the case of `COP(=S)(OC)Oc1ccc([N+](=O)[O-])cc1`, the AC50 was 4.05 µM (active).

With `CCCN(CCOc1c(Cl)cc(Cl)cc1Cl)C(=O)n1ccnc1`, the half-maximal activity concentration (AC50) was 0.578 µM (active).

`COc1nn(CSP(=S)(OC)OC)c(=O)s1`: the AC50 is 2.88 µM (active).
